# Assay results taken from PubChem BioAssay (NCATS).
# Several values for one entry are separate records, joined by “and”; a condition that tells them apart may be missing. Equal values may be shown once. Results filed as inconclusive are left out. Entries that show only a call come without a potency. Activity calls are given as the source filed them. Calls come from the whole dose curve.
# What was measured:
# [1] = Primary qHTS for inhibitors of MERS-S pseudo-typed particle cell entry (AID 1479149); conditions: MERS-S pseudotyped particle entry, luciferase; series mostly up to 57.1 µM; note: nearly all actives have a fitted effect of over 60% in size
# [2] = Primary qHTS for Vero E6 cytotoxicity: counterscreen for inhibitors of SARS-S pseudo-typed particle cell entry (AID 1479150); conditions: cell viability; series mostly up to 57.1 µM
# [3] = Cytotoxicity counterscreen for inhibitors of SARS-CoV-2 cell entry (AID 1645845); conditions: cell viability (SARS-CoV-2 entry assay cells); series mostly up to 57.1 µM; note: nearly all actives have a fitted effect of over 50% in size
# Procedure, shortened: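 After a 15 min room-temperature ATPLite 1step step, luminescence reflected ATP remaining in HEK293-ACE2 cells exposed to compound for 1 h plus 48 h at 37 C, with percent activity set by cell and no-cell controls.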
# [4] = Primary qHTS to identify inhibitors of SARS-CoV-2 cell entry (AID 1645846); conditions: SARS-CoV-2 pseudovirus cell entry assay, luminescence; activity change, negative = inhibition: at 57.1 µM (top of the series) unless noted; series mostly up to 57.1 µM; note: nearly all actives have a fitted effect of over 45% in size
# Procedure, shortened: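 HEK293 cells stably expressing human ACE2, pre-treated 1 h with compound, then infected with MLV particles pseudotyped with Wuhan-Hu-1 spike (C-terminal 19-aa truncation). Luciferase luminescence after 48 h at 37 °C, normalised to spike PP and bald PP.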
SMILES,Potency [1],Potency [2],Potency [3],"activity change, negative = inhibition [4]",Potency [4]
COC(=O)CCc1ccc(OCC(O)CNC(C)C)cc1 (centres undefined),inactive,inactive,inactive,-35%,
CC[C@@H](CO)NCCN[C@@H](CC)CO,inactive,inactive,inactive,-13.9%,
C[N+]1(C)CCC(OC(=O)C(O)(c2ccccc2)C2CCCC2)C1 (centres undefined),inactive,inactive,inactive,,inactive
CCCN(CCC)S(=O)(=O)c1ccc(C(=O)O)cc1,inactive,inactive,inactive,-14.9%,
Oc1ccc(C2CNCCc3c2cc(O)c(O)c3Cl)cc1 (centres undefined),inactive,inactive,inactive,,inactive
O=C1NC(c2ccccc2)(c2ccccc2)C(=O)N1COP(=O)(O)O,inactive,inactive,inactive,-4.89%,
CC(C)[N+](C)(CCOC(=O)C1c2ccccc2Oc2ccccc21)C(C)C,inactive,inactive,inactive,2.34%,
CC(=O)Nc1nnc(S(N)(=O)=O)s1,inactive,inactive,inactive,1.7%,
CN(C)c1ccc(O)c2c1C[C@H]1C[C@H]3[C@H](N(C)C)C(=O)C(C(N)=O)=C(O)[C@@]3(O)C(=O)C1=C2O,inactive,inactive,inactive,-8.61%,
Nc1nc2c(ncn2COC(CO)CO)c(=O)[nH]1,inactive,inactive,inactive,-11.4% and -3.55%,
CN(CCOc1ccc(NS(C)(=O)=O)cc1)CCc1ccc(NS(C)(=O)=O)cc1,inactive,inactive,inactive,4.03% and 4.22%,
CCCCNC(=O)NS(=O)(=O)c1ccc(C)cc1,inactive,inactive,inactive,,inactive
O=C1CCC(N2C(=O)c3ccccc3C2=O)C(=O)N1 (centres undefined),inactive,inactive,inactive,-0.562% and -0.309%,
CC(C)(C)NC(=O)[C@@H]1CN(Cc2cccnc2)CCN1C[C@@H](O)C[C@@H](Cc1ccccc1)C(=O)N[C@H]1c2ccccc2C[C@H]1O,inactive,inactive,inactive,4.24%,
CN(C)c1cc(NC(=O)CNC(C)(C)C)c(O)c2c1C[C@@H]1C[C@H]3[C@H](N(C)C)C(=O)C(C(N)=O)=C(O)[C@@]3(O)C(=O)C1=C2O,inactive,inactive,inactive,-25.4%,
CCOC(=O)[C@H](CCc1ccccc1)N[C@@H](C)C(=O)N1[C@H](C(=O)O)C[C@@H]2CCC[C@@H]21,inactive,inactive,inactive,,inactive
CO/N=C1\CN(c2nc3c(cc2F)c(=O)c(C(=O)O)cn3C2CC2)CC1CN (centres undefined),inactive,inactive,inactive,-12.6%,
Cc1ccnc2c1NC(=O)c1cccnc1N2C1CC1,inactive,inactive,inactive,-19.4%,

SMILES,Potency [1],Potency [2],Potency [3],"activity change, negative = inhibition [4]",Potency [4]
CC(C)(O)c1ccccc1CC[C@@H](SCC1(CC(=O)O)CC1)c1cccc(/C=C/c2ccc3ccc(Cl)cc3n2)c1,inactive,inactive,inactive,,inactive
CC(=O)SC[C@@H](C)C(=O)N1CCC[C@H]1C(=O)N[C@@H](Cc1ccccc1)C(=O)O,inactive,inactive,inactive,-7.21%,
CC(C)C1CCC(C(=O)N[C@H](Cc2ccccc2)C(=O)O)CC1 (some centres undefined),inactive,inactive,inactive,2.32% and -12.7%,
O=C1[C@H](CC[C@H](O)c2ccc(F)cc2)[C@@H](c2ccc(O)cc2)N1c1ccc(F)cc1,inactive,inactive,inactive,1.63% and -17.2%,
CCCCC1=NC2(CCCC2)C(=O)N1Cc1ccc(-c2ccccc2-c2nn[nH]n2)cc1,inactive,inactive,inactive,,inactive
CC(=O)N[C@@H](CS)C(=O)O,inactive,inactive,inactive,,inactive
Nc1cccc2c1CN(C1CCC(=O)NC1=O)C2=O (centres undefined),inactive,inactive,inactive,,inactive
Cc1cc2c(s1)Nc1ccccc1N=C2N1CCN(C)CC1,inactive,inactive,inactive,-19.8%,
NC(=O)N1c2ccccc2CC(=O)c2ccccc21,inactive,inactive,inactive,,inactive
CC1=C(C(=O)O)N2C(=O)[C@@H](NC(=O)[C@H](N)c3ccccc3)[C@H]2SC1,inactive,inactive,inactive,-1.93%,
CN(C)CCOC(C)(c1ccccc1)c1ccccn1 (centres undefined),inactive,inactive,inactive,2.27%,
CC[N+](C)(C)c1cccc(O)c1,inactive,inactive,inactive,,inactive
NC(=O)c1cn(Cc2c(F)cccc2F)nn1,inactive,inactive,inactive,,inactive
O=C1OCCN1/N=C/c1ccc([N+](=O)[O-])o1,inactive,inactive,inactive,,inactive
CCCCN1C[C@H](O)[C@@H](O)[C@H](O)[C@H]1CO,inactive,inactive,inactive,-1.04%,
NS(=O)(=O)c1cc2c(cc1Cl)NC=NS2(=O)=O,inactive,inactive,inactive,,inactive
O=C(O)P(=O)(O)O,inactive,inactive,inactive,,inactive
O=c1n(CCCN2CCN(c3cccc(Cl)c3)CC2)nc2ccccn12,inactive,inactive,inactive,-23.8%,
